Rows were chosen to be rich in hits. Some 17% of all compounds tested hit in one or more screens of this group.
TDP1 cell CPT = DT40-hTDP1 cell growth loss with CPT. chicken DT40 Tdp1-/-;hTDP1 cells + 20 nM CPT, ATP luminescence, 48 h. Potency, µM (doses to about 46.2 µM), usual class: inhibitors. 420,000 compounds, 12% hits. AID 686979; also: nearly all actives have a fitted effect of over 55% in size
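Chicken DT40 Tdp1-/- cells stably complemented with human TDP1 were seeded at 400 cells/well in medium containing 20 nM camptothecin, exposed to pin-transferred compounds, and grown at 37 °C for at least 48 hr. Viability was read as ATP luminescence.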
HepG2 tox = kills HepG2 cells in TGF-b inhibitor counter-screen; Potency, µM (doses to about 46.1 µM), actives largely listed as cytotoxic; HepG2 CAGA-GFP viability, ATP luminescence, 18 h; 410,000 compounds, 0.76% hits; AID 588856
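HepG2 CAGA-GFP cells (1000/well, DMEM with 1% FBS) received compound, then TGF-beta at 500 pg/mL final, and were incubated 18 hours at 37 degrees C. Viability was read by CellTiter-Glo luminescence. Media-only wells were set as complete cell-killing and DMSO as no toxicity.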
DT40 TDP1 no CPT = qHTS for Inhibitors of human tyrosyl-DNA phosphodiesterase 1 (TDP1): qHTS in cells in absence of CPT; DT40 Tdp1-/- hTDP1 cells, no CPT, ATP luminescence, 48 h; Potency, µM (top dose mostly 46.2 µM), hits mostly inhibitors; 420,000 compounds, 15% hits; also: nearly all actives have a fitted effect of over 55% in size
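No-CPT arm: Tdp1-/-;hTDP1 DT40 cells (400/well) plus compounds, incubated ≥48 hr at 37 °C. Readout CellTiter-Glo luminescence.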
TGFb SMAD3 inh = blocks TGF-b signaling; HepG2 CAGA-GFP TGF-b/SMAD3 reporter, GFP fluorescence, 18 h; TGF-beta stimulated, 500 pg/mL final; Potency, µM (top dose mostly 46.1 µM), most hits filed as inhibitors; 410,000 compounds, 1.2% hits; AID 588855; also: nearly all actives have a fitted effect of over 65% in size
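HEPG2 CAGA-GFP, 1000 cells/well; 2 h settle, 37 C; cpd via pin tool; TGF-b 500 pg/mL final; 18 h, 37 C; GFP imaging ex488/em500-530; %Activity normalised to -TGF-b and +DMSO controls; CRC fit, curve class.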
HT1080 IDH1KD tx = toxicity to HT-1080 IDH1 knockdown cells (counter line). HT-1080 IDH1 knockdown viability, ATP luminescence, 48 h. AID 686971. 360,000 compounds, 2% hits. Potency, µM (titrated, usually from 46.1 µM), hits mostly cytotoxic
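Luminescent ATP read-out (CellTiter-Glo, 10 min at room temperature) after 48 h compound exposure at 37 °C gave viability of IDH1-knockdown HT-1080 cells. Activity was normalised to DMSO and cell-free wells, then fitted as concentration-response curves.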
HT1080-NT tox = kills 2HG-producing HT-1080-NT fibrosarcoma cells; HT-1080-NT fibrosarcoma viability, CellTiter-Glo ATP luminescence, 48 h; Potency, µM (highest dose often 46.1 µM), hits mostly cytotoxic; 360,000 compounds, 1.6% hits; AID 686970;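 also: NT is the 2HG producing partner of a matched IDH1 knockdown line; nearly all actives have a fitted effect of over 55% in size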
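750 cells/well, RPMI + 5% FBS; 2 h settle, compound pin-transfer, 48 h at 37 degrees C. CellTiter-Glo 10 min RT, luminescence. Normalized to DMSO and media-only wells.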
A number is an active result; i = inactive; ? = inconclusive; nt = not tested or not shown; ! = not confirmed by another sample; [ ] = dose if it differs, or a comment. Calls follow the shape of the dose curve; as a rule, active = well fitted curve in the direction sought with a large enough effect; inconclusive = small, poorly fitted or top-dose-only effect, or another doubt; inactive = no such curve, though single readings can be large; an effect the other way counts as inactive or inconclusive.

SMILES | TDP1 cell CPT | HepG2 tox | DT40 TDP1 no CPT | TGFb SMAD3 inh | HT1080 IDH1KD tx | HT1080-NT tox
CCOC(=O)c1ccc(N2C(=O)c3[nH]nc(-c4ccc(C)cc4)c3C2c2ccc(O)c(OCC)c2)cc1 (stereo not drawn) | 18µM | i | 23µM | ? | nt | nt
Cc1ccc(-c2nc(CS(=O)CC(=O)NCc3ccccc3)c(C)o2)cc1 (stereo not drawn) | i | i | i | i | i | i
Cc1cccc(OC(=O)c2ccc3c(=O)n4c(nc3c2)CCC4)c1 | i | i | i | i | i | i
COc1ccccc1N1CCN(C2CCCC(C)C2)CC1 (stereo not drawn) | i | i | i | i | i | i
COC(=O)C[N+](C)(C)CC#Cc1ccccc1 | i | i | i | i | i | i
COc1cccc(N2CCN(C(=O)c3cnn(-c4ccccc4Cl)c3C3CCN(C(=O)OC(C)(C)C)CC3)CC2)c1 | ? | i | 21µM | ? | nt | nt
COc1ccc(C)cc1NC(=O)CSc1nnc(COc2ccccc2)n1Cc1ccco1 | 16µM | i | 21µM | i | i | i
COc1cc(OC)cc(C(=O)N2c3ccc(F)cc3CCC2C)c1 (stereo not drawn) | 10µM | i | 12µM | i | i | i
COCCNC(=O)C1CCCN(S(=O)(=O)c2cccc3nsnc23)C1 (stereo not drawn) | i | i | i | i | i | i
COc1ccc(CCNC(=O)c2ccc3c(c2)N(Cc2ccc(F)cc2)CCS3)c(OC)c1 | 14.6µM | i | 13µM | i | i | i
COCC(=O)N1CCC(Oc2ccc(C(=O)N3CCCCCCC3)cc2)CC1 | ? | i | 13µM | i | i | i
O=C(NCc1ccccc1Cl)c1nnc(CS(=O)(=O)c2ccccc2)o1 | i | i | i | i | i | i
Cc1ccc(S(=O)(=O)N2CCOCC2)cc1C(=O)Nc1ccc(N2CCCCCC2)cc1 | 4.6µM | i | 4.6µM | ? | ? | i
COc1ccccc1C(=O)Nc1nnc(SCc2cc(=O)n3ccc(C)cc3n2)s1 | i | i | i | i | nt | nt
Cc1ccc(NCc2nnc(SCC(=O)c3ccccc3)n2Cc2ccco2)c(C)c1 | ? | i | 16µM | i | i | i
C=CCOc1ccc(/C=N/n2nnnc2N)cc1OC | i | i | i | i | i | i
CCOC(=O)c1c(NC(=O)CN2CCN(C(=O)c3ccco3)CC2)sc(C)c1C | ? | i | 15µM | i | i | i
Cc1ccc2nc(CO)[nH]c2c1 | i | i | i | i | nt | nt
Cc1cccc(C(=O)Oc2csc(=S)n2C(=O)c2cccc(C)c2)c1 | i | i | i | i | 4.61µM | 7.31µM
O=C(NC(Cc1ccccc1)C(=O)O)/C(=C/c1ccc(F)cc1)NC(=O)c1ccccc1 (stereo not drawn) | i | i | i | i | i | i
CC[C@H](C)Cc1cn([C@@H](CCCCNC(=O)OC(C)(C)C)C(=O)NCCCCCCCCCCC(=O)N2CCN(C(=O)OC(C)(C)C)CC2)nn1 | ? | i | 16µM | ? | i | i
C=C1CC[C@H](O)C/C1=C/C=C1\CCC[C@]2(C)C([C@H](C)CCCC(C)(C)O)CC[C@@H]12 (stereo partly drawn) | 0.0461µM! | nt | 0.0206µM! | nt | nt | nt
CC1CCCCC12NC(=O)N(CC(=O)OCC(=O)N(C)C1CCCCC1)C2=O (stereo not drawn) | i | i | i | i | i | i
CCOc1ccc(CNC(=O)c2cnc3sc(N4CCCCCC4)nn3c2=O)cc1OC | i | i | i | i | nt | nt
CCCCc1ccc(NC(=S)NCc2ccc(OC)cc2)cc1 | ? | i | 18µM | 10µM | ? | i
CCOc1ccc(CCN2C(=O)C(=O)N([C@@H](CC(C)C)CN3CCC[C@@H]3CN3C(=O)C(=O)NC[C@@H]3Cc3ccccc3)C[C@@H]2Cc2ccc(O)cc2)cc1 | ? | i | ? | ? | i | i
COc1ccccc1NC(=O)CSc1nc2ccccc2c2nc(-c3ccccc3)nn12 | i | i | i | i | nt | nt
c1ccc([C@H]2CN3C(=N2)Sc2ccccc23)cc1 | 18µM | i | ? | ? | i | i
COc1ccc(NC(=O)C2CCCN2C(=O)OCc2ccccc2)cc1 (stereo not drawn) | i | i | i | i | i | i
